Test results: PubChem BioAssay (Tox21)
Results filed as inconclusive are left out. Calls of active or inactive are those of the source. Unless noted, calls come from the whole dose curve.

Legend:
[1] = Nuclear factor erythroid 2-related factor 2/antioxidant responsive element (Nrf2/ARE) small molecule agonists: qHTS cell viability counter screen in human keratinocytes (AID 1919968; active = well fitted curve in the direction sought with a large enough effect in the repeat runs; an effect the other way counts as inactive or inconclusive; note: nearly all actives have a fitted effect of over 55% in size)
Outline: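 Viability counter-screen: KeratinoSens reporter cells, DMSO-delivered compounds, 23 h at 37 C, CellTiter-Fluor fluorescence.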

[2] = Nuclear factor erythroid 2-related factor 2/antioxidant responsive element (Nrf2/ARE) small molecule agonists: luciferase reporter gene qHTS assay in human keratinocytes (AID 1919969); note: nearly all actives have a fitted effect of over 35% in size
[3] = molecular target: Gonadotropin-releasing hormone receptor (Homo sapiens) (UniProt P30968); assay: Human gonadotropin-releasing hormone receptor (GnRHR) small molecule agonists, calcium flux assay in GnRHR-HEK293 cells (AID 1920063); note: nearly all actives have a fitted effect of over 35% in size
Outline: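 Tox21-format agonist screen using human GnRHR-expressing HEK293 cells and a fluorescent calcium dye; kinetic 3-min fluorescence reading after compound addition, 15-point concentration series run in triplicate.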

[4] = molecular target: KiSS-1 receptor (Homo sapiens) (UniProt Q969F8); assay: Human kisspeptin (KISS1R) small molecule agonists, calcium flux assay in KISS1R-HEK293 cells (AID 1920064; active = well fitted curve in the direction sought with a large enough effect in the repeat runs; an effect the other way counts as inactive or inconclusive)
Outline: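 Intracellular calcium mobilization in KISS1R-HEK293 cells was recorded by fluorescence (Ex/Em 480/540) for 3 min following compound addition to cells pre-loaded 1 h with calcium dye.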

[5] = p53 small molecule agonists, cell-based qHTS assay with human liver microsomes (AID 1963577)
Outline: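 Compounds act here after metabolic activation: human liver microsomes and NADPH, both at 0.5 mg/mL final, were co-added to p53RE-bla cells. Incubation ran 16 h at 37 C, followed by LiveBLAzer detection.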

[6] = p53 small molecule agonists, cell-based qHTS assay with rat liver microsomes (AID 1963578)
Outline: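 Read-out is beta-lactamase reporter fluorescence (LiveBLAzer, 2 h, room temperature, dark) in p53RE-bla cells treated 16 h at 37 C with compound, rat liver microsomes and NADPH, both 0.5 mg/mL final.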

[7] = p53 small molecule agonists, cell-based qHTS assay with human liver microsomes: qHTS cell viability counter screen (AID 1963579); note: nearly all actives have a fitted effect of over 45% in size
Outline: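 Cells carrying the p53 response-element beta-lactamase reporter are treated for 16 h at 37 C with test compounds in the presence of human liver microsomes and NADPH (both 0.5 mg/mL final); ATP-based CellTiter-Glo luminescence then reports viability.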

[8] = p53 small molecule agonists, cell-based qHTS assay with rat liver microsomes: qHTS cell viability counter screen (AID 1963580); note: nearly all actives have a fitted effect of over 45% in size
Outline: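 In HCT-116 cells carrying a p53 response element-bla reporter, compounds were metabolically activated in situ by rat liver microsomes with NADPH over 16 h. Cell ATP content then served as the cytotoxicity measure.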

[9] = p53 small molecule agonists, cell-based qHTS assay: qHTS cell viability counter screen (AID 1963581); note: nearly all actives have a fitted effect of over 45% in size
Outline: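 Compounds are pinned onto HCT-116 p53RE-bla cells and left 16 h at 37 C. Following the reporter FRET read, ATP is quantified by CellTiter-Glo luminescence after 30 min at room temperature.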

[10] = molecular target: Muscarinic acetylcholine receptor M1 (Homo sapiens) (UniProt P11229); assay: Cholinergic receptor muscarinic 1 (CHRM1) small molecule antagonists, cell-based qHTS assay (AID 1963588); note: nearly all actives have a fitted effect of over 40% in size
Outline: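 CHRM1-CHO calcium-flux assay, antagonist mode. Cells were seeded 18 h, dye-loaded 1 h at 37 C and given compound for 5 min at RT, then acetylcholine was added at 50nM. FDSS fluorescence was read 3 min; 15 concentrations, three runs.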

[11] = molecular target: Muscarinic acetylcholine receptor M1 (Homo sapiens) (UniProt P11229); assay: Cholinergic receptor muscarinic 1 (CHRM1) small molecule agonists, cell-based qHTS assay (AID 1963589); note: nearly all actives have a fitted effect of over 35% in size
Outline: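 Stable CHRM1-CHO cells (human receptor) were incubated 18 h, dye-loaded for 1 h at 37 C and exposed to test compounds for agonist activity, with calcium-dependent fluorescence followed kinetically.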

[12] = cAMP Responsive Elements (CRE) small molecule agonists, cell-based qHTS assay (AID 1963590)
Outline: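 FRET-based beta-lactamase readout (LiveBLAzer B/G, 2 h RT) quantified CRE activation in HEK 293T CRE-bla cells after 3 h treatment with DMSO-dissolved compounds.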

[13] = molecular target: Beta-2 adrenergic receptor (Homo sapiens) (UniProt P07550); assay: Adrenergic beta2 receptor (ADRB2) small molecule antagonists, cell-based qHTS assay (AID 1963592); note: series mostly up to about 92 µM; nearly all actives have a fitted effect of over 50% in size
Outline: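 Cells (CHO, stable ADRB2 overexpression) incubated 18-20hr at 37C; compounds added from DMSO; agonist mix (1nM isoproterenol, 100uM IBMX, 25uM Ro-20-1724) added; 0.5hr RT; d2-cAMP and anti-cAMP-cryptate added; 1hr RT; 665/615 nm read.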

[14] = molecular target: D(2) dopamine receptor (Homo sapiens) (UniProt P14416); assay: Dopamine D2 receptor (DRD2) small molecule agonists, cell-based qHTS assay (AID 1963594); note: nearly all actives have a fitted effect of over 35% in size
Outline: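 HEK293 cells stably expressing DRD2 were cultured 24 h at 37 C, then given Ro20-1724 (0.1 mM final) and compounds for 10 min at room temperature. NKH477 (200nM) was then added for 30 min. cAMP was read by HTRF.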

[15] = molecular target: D(2) dopamine receptor (Homo sapiens) (UniProt P14416); assay: Dopamine D2 receptor (DRD2) small molecule antagonists, cell-based qHTS assay (AID 1963595; active = well fitted inhibition curve with a large enough effect in the signal ratio in the repeat runs, with a control signal flat; the % refers to the signal ratio)
Outline: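 Stable D2 receptor HEK293 line, 24 h after seeding. Compound preincubated 10 min, then quinpirole (12 nM) with forskolin analogue NKH477 (200 nM), 30 min, room temperature. Detection by time-resolved FRET of cAMP.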

[16] = p53 small molecule agonists, cell-based qHTS assay (AID 1963582; active = well fitted activation curve with a large enough effect in the signal ratio in the repeat runs, not every such curve was filed as active; the % refers to the signal ratio)
Outline: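 Agonist activity was scored from beta-lactamase FRET fluorescence in p53RE-bla cells treated 16 h at 37 C with compounds in DMSO, substrate incubation being 2 h at room temperature.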

[17] = cAMP Responsive Elements (CRE) small molecule antagonists, cell-based qHTS assay (AID 1963591; active = well fitted inhibition curve with a large enough effect in the signal ratio in the repeat runs, not every such curve was filed as active; the % refers to the signal ratio)
Outline: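 qHTS in CRE-bla HEK 293T cells: compound in DMSO, then 0.25 uM NKH477 (final), 3 h at 37 °C/5% CO2; beta-lactamase FRET read-out after 2 h substrate incubation.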

[18] = molecular target: Beta-2 adrenergic receptor (Homo sapiens) (UniProt P07550); assay: Adrenergic beta2 receptor (ADRB2) small molecule agonists, cell-based qHTS assay (AID 1963593);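 note: CHO cells stably overexpressing human ADRB2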
Outline: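 CHO cells stably over-expressing ADRB2 were plated overnight at 37C, then dosed with compounds plus a stimulation mix containing 100uM IBMX and 25uM Ro-20-1724 for 0.5hr at room temperature. cAMP was measured by HTRF competition, 1hr.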

[19] = molecular target: 5-hydroxytryptamine receptor 2A (Homo sapiens) (UniProt P28223); assay: 5-hydroxytryptamine receptor 2A (HTR2A) small molecule antagonists, cell-based qHTS assay (AID 1963586); note: nearly all actives have a fitted effect of over 45% in size
Outline: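 Antagonist-mode intracellular calcium assay: DOI (4 nM) added after 5 min compound pre-incubation at room temperature to dye-loaded HTR2A-CHO cells. Fluorescence followed for 3 min, sampled every second.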

[20] = molecular target: 5-hydroxytryptamine receptor 2A (Homo sapiens) (UniProt P28223); assay: 5-hydroxytryptamine receptor 2A (HTR2A) small molecule agonists, cell-based qHTS assay (AID 1963587); note: nearly all actives have a fitted effect of over 30% in size
Outline: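 HTR2A-CHO cells, plated 18 h at 37 C/5% CO2, dye-loaded 1 h at 37 C; compounds in DMSO added by pin tool (agonist mode). Intracellular calcium flux read as kinetic fluorescence on FDSS over 2 min at 1 s intervals.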
% is set by controls: 0 for no effect and ±100 for the full control effect.

Chain of 5-hydroxytryptamine receptor 2A (Homo sapiens) (P28223 whole entry, looked up): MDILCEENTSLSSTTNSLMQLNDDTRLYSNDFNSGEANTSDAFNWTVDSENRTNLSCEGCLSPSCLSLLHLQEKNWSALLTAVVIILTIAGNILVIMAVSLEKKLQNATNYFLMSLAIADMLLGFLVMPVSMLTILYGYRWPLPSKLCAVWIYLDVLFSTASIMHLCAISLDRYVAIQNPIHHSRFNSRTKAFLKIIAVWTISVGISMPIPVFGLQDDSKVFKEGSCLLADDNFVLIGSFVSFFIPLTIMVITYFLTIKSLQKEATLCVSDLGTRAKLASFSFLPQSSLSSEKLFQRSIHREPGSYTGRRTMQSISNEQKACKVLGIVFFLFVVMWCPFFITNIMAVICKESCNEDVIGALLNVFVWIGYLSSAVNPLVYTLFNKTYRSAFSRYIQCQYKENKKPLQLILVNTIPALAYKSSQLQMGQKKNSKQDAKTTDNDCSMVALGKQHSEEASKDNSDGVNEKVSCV
Chain of Beta-2 adrenergic receptor (Homo sapiens) (P07550 whole entry, looked up): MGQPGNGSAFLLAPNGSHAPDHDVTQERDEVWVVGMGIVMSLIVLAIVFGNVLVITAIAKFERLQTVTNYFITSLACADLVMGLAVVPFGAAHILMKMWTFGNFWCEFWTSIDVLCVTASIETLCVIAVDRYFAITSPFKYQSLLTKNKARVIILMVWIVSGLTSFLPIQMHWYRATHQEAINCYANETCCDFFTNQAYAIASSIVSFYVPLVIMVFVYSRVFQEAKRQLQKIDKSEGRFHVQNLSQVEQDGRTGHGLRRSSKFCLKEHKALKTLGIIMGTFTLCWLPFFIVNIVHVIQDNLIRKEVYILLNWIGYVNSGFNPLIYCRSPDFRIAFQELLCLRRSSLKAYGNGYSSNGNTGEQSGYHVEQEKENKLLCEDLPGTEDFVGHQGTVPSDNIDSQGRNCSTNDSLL
Chain of Gonadotropin-releasing hormone receptor (Homo sapiens) (P30968 whole entry, looked up): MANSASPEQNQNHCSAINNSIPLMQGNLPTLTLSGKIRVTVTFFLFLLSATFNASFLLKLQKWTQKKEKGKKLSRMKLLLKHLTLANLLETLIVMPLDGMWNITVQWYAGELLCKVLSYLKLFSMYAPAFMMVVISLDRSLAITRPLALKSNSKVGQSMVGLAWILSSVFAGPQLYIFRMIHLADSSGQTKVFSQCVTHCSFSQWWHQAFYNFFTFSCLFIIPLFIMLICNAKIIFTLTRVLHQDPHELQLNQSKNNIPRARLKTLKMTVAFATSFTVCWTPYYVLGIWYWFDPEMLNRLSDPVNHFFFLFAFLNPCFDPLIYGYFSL
Chain of KiSS-1 receptor (Homo sapiens) (Q969F8 whole entry, looked up): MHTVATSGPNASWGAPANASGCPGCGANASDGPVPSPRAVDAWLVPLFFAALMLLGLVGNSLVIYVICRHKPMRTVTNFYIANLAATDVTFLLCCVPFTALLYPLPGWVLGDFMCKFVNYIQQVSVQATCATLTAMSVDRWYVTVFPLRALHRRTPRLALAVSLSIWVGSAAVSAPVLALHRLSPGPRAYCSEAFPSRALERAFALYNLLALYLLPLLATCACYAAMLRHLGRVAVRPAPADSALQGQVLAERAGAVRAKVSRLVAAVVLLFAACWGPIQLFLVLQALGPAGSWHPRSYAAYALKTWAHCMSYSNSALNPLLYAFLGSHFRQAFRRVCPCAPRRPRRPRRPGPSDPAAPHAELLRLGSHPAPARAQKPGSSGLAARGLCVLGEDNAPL
Chain of D(2) dopamine receptor (Homo sapiens) (P14416 whole entry, looked up): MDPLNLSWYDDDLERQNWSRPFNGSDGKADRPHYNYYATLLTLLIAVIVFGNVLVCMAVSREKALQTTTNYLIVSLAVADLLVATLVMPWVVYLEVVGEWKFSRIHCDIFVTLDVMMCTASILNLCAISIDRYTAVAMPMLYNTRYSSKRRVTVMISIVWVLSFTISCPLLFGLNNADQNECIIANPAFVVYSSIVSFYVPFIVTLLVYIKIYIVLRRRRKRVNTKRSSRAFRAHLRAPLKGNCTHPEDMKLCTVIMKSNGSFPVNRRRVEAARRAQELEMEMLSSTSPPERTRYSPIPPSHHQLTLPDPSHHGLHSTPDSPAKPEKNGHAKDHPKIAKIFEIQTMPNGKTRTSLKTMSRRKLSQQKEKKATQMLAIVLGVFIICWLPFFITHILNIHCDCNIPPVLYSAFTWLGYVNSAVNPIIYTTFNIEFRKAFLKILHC
Chain of Muscarinic acetylcholine receptor M1 (Homo sapiens) (P11229 whole entry, looked up): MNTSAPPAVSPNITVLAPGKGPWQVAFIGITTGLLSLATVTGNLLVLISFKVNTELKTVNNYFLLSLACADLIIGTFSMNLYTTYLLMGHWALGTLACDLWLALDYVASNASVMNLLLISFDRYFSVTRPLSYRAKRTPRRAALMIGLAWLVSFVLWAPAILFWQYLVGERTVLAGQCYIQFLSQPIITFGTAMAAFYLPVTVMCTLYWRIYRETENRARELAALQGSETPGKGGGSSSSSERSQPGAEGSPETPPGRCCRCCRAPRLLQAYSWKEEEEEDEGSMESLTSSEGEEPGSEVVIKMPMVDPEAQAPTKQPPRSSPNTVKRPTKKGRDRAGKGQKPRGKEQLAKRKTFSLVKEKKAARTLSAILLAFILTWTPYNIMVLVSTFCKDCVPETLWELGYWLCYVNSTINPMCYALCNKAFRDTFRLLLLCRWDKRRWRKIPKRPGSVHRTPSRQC

C/C=C(/C(=C/C)c1ccc(OC(C)=O)cc1)c1ccc(OC(C)=O)cc1
inactive: Potency [1] | Potency [2] | Potency [3] | outcome [4] | Potency [5] | Potency [6] | Potency [7] | Potency [8] | Potency [9] | Potency [10] | Potency [11] | Potency [12] | Potency [13] | Potency [14] | Potency [15]

CN(C)CCC[C@@]1(c2ccc(F)cc2)OCc2cc(C#N)ccc21
inactive: Potency [1] | Potency [2] | Potency [3] | outcome [4] | Potency [5] | Potency [6] | Potency [7] | Potency [8] | Potency [9] | Potency [16] | Potency [12] | Potency [17] | Potency [13] | Potency [18] | Potency [14] | Potency [15]

CC(C(=O)O)c1ccc2c(c1)CC(=O)c1ccccc1S2 (stereo not given)
inactive: Potency [1] | Potency [2] | Potency [3] | outcome [4] | Potency [5] | Potency [6] | Potency [7] | Potency [8] | Potency [9] | Potency [16] | Potency [19] | Potency [20] | Potency [10] | Potency [17] | Potency [15]

CCN[C@@H]1C[C@H](N)[C@@H](OC2OC(CN)=CCC2N)[C@H](O)[C@H]1O[C@H]1OC[C@](C)(O)[C@H](NC)[C@H]1O (stereo not given in full)
inactive: activity change, negative = cytotoxicity [1] -5.32% [at 0.349 µM] | activity, positive = activation [2] 8.13% [at 0.349 µM] | activity change [3] -1.46% [at 0.217 µM, active compounds read high] | activation [4] -0.712% [at 0.29 µM] | activation [5] 2.31% [at 0.249 µM] | activation [6] -0.776% [at 0.249 µM] | activity change, negative = cytotoxicity [7] 1.03% [at 0.249 µM] | activity change, negative = cytotoxicity [8] -10.4% [at 0.249 µM] | activity change, negative = cytotoxicity [9] -18.4% [at 0.249 µM] | activation [16] 5.55% [at 0.249 µM] | activation [12] -0.986% [at 0.349 µM] | activity change, negative = inhibition [17] -9.29% [at 0.349 µM] | activity change, negative = inhibition [13] -0.979% [at 0.349 µM] | activation [18] 7.07% [at 0.349 µM] | activation [14] -8.99% [at 0.349 µM] | activity change, negative = inhibition [15] 14.9% [at 0.348 µM]

CC(NN)c1ccccc1 (stereo not given)
inactive: activity change, negative = cytotoxicity [1] -0.107% [at 19 µM] | activity, positive = activation [2] -1.07% [at 19 µM] | activity change [3] -0.677% [at 11.8 µM, active compounds read high] | activation [4] -0.175% [at 15.8 µM] | activation [5] -2.41% [at 13.5 µM] | activation [6] -0.8% [at 13.6 µM] | activity change, negative = cytotoxicity [7] -4.08% [at 13.5 µM] | activity change, negative = cytotoxicity [8] 2.75% [at 13.5 µM] | activity change, negative = cytotoxicity [9] 23.1% [at 13.5 µM] | activity, negative = inhibition [19] 14.8% [at 12.7 µM] | activation [20] 1.19% [at 15.9 µM] | activity, negative = inhibition [10] 10.3% [at 12.6 µM] | activity change, negative = inhibition [17] -6.39% [at 18.9 µM] | Potency [18] | activation [14] 12.1% [at 19 µM] | activity change, negative = inhibition [15] 4.23% [at 18.9 µM]

CC(C)(C)C(=O)O
inactive: Potency [1] | Potency [2] | Potency [3] | outcome [4] | Potency [5] | Potency [6] | Potency [7] | Potency [8] | Potency [9] | Potency [16] | Potency [19] | Potency [20] | Potency [10] | Potency [12] | Potency [17] | Potency [13] | Potency [14] | Potency [15]

Cc1ccnc(N)c1
inactive: Potency [1] | Potency [2] | Potency [3] | outcome [4] | Potency [5] | Potency [6] | Potency [7] | Potency [8] | Potency [9] | Potency [16] | Potency [19] | Potency [20] | Potency [10] | Potency [11] | Potency [12] | Potency [17] | Potency [13] | Potency [14] | Potency [15]
